Results filed as inconclusive are left out. Where a call stands in place of a potency, no number is given. Unmarked numbers belong to inactive results. Active and inactive are the calls of the source. Calls follow the shape of the dose curve; as a rule, active = well fitted curve in the direction sought with a large enough effect; inconclusive = small, poorly fitted or top-dose-only effect, or another doubt; inactive = no such curve, though single readings can be large; an effect the other way counts as inactive or inconclusive.

The target of test [1] is Aldehyde dehydrogenase, mitochondrial (Homo sapiens) (UniProt P05091). Kind of test: qHTS for Inhibitors of the Aldehyde Dehydrogenase Family (ALDH2) Primary screen (AID 2061308). Also: nearly all actives have a fitted effect of over 55% in size. Background: qHTS replaces the single test concentration by a dilution series.
Test [2] deals with Retinaldehyde dehydrogenase 3 (Homo sapiens) (UniProt P47895). The experiment in a line: qHTS for Inhibitors of the Aldehyde Dehydrogenase Family (ALDH1A3) Primary screen (AID 2061315).

Regarding `COc1ccccc1-c1nc(NCc2ccc(-c3cccnc3)cc2)c2ccccc2n1`, the Potency result in test [1] and in test [2] was “inactive” each time.
On to `Cc1cn([C@H]2C[C@H](N[S+](=O)([O-])Cc3cc(Cl)cc(Cl)c3)[C@@H](CO)O2)c(=O)[nH]c1=O`, for which the Potency result in test [1] and in test [2] was “inactive” in each case.
For `Cc1ccnc(NC(=O)N2CCN(c3cccc(C(F)(F)F)c3)CC2)c1`, the Potency result in test [1] and in test [2] was “inactive” each time.
On to `COc1ccc(CC(=O)Nc2ccc(S(=O)(=O)Nc3cc(C)on3)cc2)cc1OC`, for which the Potency entry in test [1] and in test [2] was “inactive” each time.
Consider `Cc1ccc(NC(=O)c2cnn3c(C)cc(C)nc23)cc1`, for which the Potency result in test [1] and in test [2] was “inactive” in each case.
Turning to `COc1ccc(NC(=O)c2[nH]c(C)c(C(C)=O)c2C)cc1S(=O)(=O)Nc1cccc(C#N)c1`, the Potency entry in test [1] and in test [2] was “inactive” in each case.
Consider `CC(C)(C)c1ccc(Nc2nc(C#N)nc(NC3CCCC3)n2)cc1`, for which the Potency entry in test [1] and in test [2] was “inactive” in each case.
As for `Cc1cc(NC(=O)Nc2nnc(C3CCCCC3)s2)ccc1Br`, the Potency entry in test [1] and in test [2] was “inactive” in each case.
For the molecule `CC(C)(C)C1CCC(C(=O)Nc2ccc(S(=O)(=O)Nc3nccs3)cc2)CC1` (configuration not stated), the Potency result in test [1] and in test [2] was “inactive” throughout.
For the molecule `Cc1cc(-c2nnc3n2CCCCCC3)c(C)n1-c1ccccc1`, the Potency result in test [1] and in test [2] was “inactive” in each case.
On to `CC(=O)c1ccc(O[C@@H]2O[C@H](CO)[C@@H](O)[C@H](O)[C@H]2O)cc1`, for which the Potency result in test [1] and in test [2] was “inactive” in each case.
As for `COc1ccc(C2=Nn3c(nnc3-c3ccccc3F)SC2)cc1OC1CCOC1` (configuration not stated), the Potency result in test [1] and in test [2] was “inactive” in each case.
As to `CCCN1CCN(c2cccc(Nc3nn4c(=O)c5ccccc5nc4s3)c2)CC1`, the Potency entry in test [1] and in test [2] was “inactive” each time.
With `Cc1cc(NS(=O)(=O)c2ccc(NC(=O)Cc3cccc4ccccc34)cc2)no1`, the Potency result in test [1] and in test [2] was “inactive” in each case.
Regarding `COc1cccc(-c2nnc3n2N=C(c2ccccc2OC)CS3)c1`, the Potency entry in test [1] and in test [2] was “inactive” throughout.
Regarding `Cc1cn([C@H]2C[C@H](N[S+](=O)([O-])Cc3cccc([N+](=O)[O-])c3)[C@@H](CO)O2)c(=O)[nH]c1=O`, the Potency entry in test [1] and in test [2] was “inactive” each time.
In the case of `Cc1noc(-c2sc3c(c2-c2nc4ccccc4s2)CCNC3)n1`, the Potency entry in test [1] and in test [2] was “inactive” in each case.
Take `COC(=O)c1ccccc1S(=O)(=O)Nc1ccc(OC)cc1`: the Potency result in test [1] and in test [2] was “inactive” each time.
On to `O=C1CCCC2=C1C(c1ccncc1Br)N=C(Nc1nc3ccccc3o1)N2` (configuration not stated), for which the Potency entry in test [1] and in test [2] was “inactive” each time.
As to `Cc1cc2c(s1)c1cnn(Cc3c(F)ccc(Cl)c3F)c(=O)c1n2C`, the Potency entry in test [1] and in test [2] was “inactive” throughout.
Turning to `COc1cccc(CNc2ccc(S(=O)(=O)Nc3ccc(N4CCNCC4)cc3)cc2)c1O`, the Potency result in test [1] and in test [2] was “inactive” in each case.
On to `CCC(C)C(=O)OC1C(C)C2(O)C(C=C(CO)CC3(O)C(=O)C(C)=CC32)C2C(C)(C)C12OC(=O)C(C)C` (configuration not stated), for which the Potency result in test [1] and in test [2] was “inactive” in each case.
`Cc1ccc(N2C(=O)c3ccccc3C2=O)c(C)c1`: the Potency result in test [1] and in test [2] was “inactive” in each case.
Regarding `CCCn1c(C)nc2c(NC3CCCCC3)nc(C)nc21`, the Potency result in test [1] and in test [2] was “inactive” throughout.
Turning to `Cc1cc(C)n2ncc(C(=O)NC3CCCCC3)c2n1`, the Potency entry in test [1] and in test [2] was “inactive” in each case.
`Cc1cc(N[S+](=O)([O-])c2ccc(NC(=O)Cc3ccc(F)c(C)c3)cc2)no1`: the Potency entry in test [1] and in test [2] was “inactive” throughout.
Consider `CCOc1ccc(CCNC(=O)c2cc3ccccc3n2C)cc1OCC`, for which the Potency entry in test [1] and in test [2] was “inactive” each time.
For `COc1ccc(CNc2ccc(-c3nc4ccccc4[nH]3)cc2)cc1OC`, the Potency result in test [1] and in test [2] was “inactive” throughout.
Regarding `S=C(Nc1ccc(Cl)c(Cl)c1)Nc1nnc(-c2ccncc2)s1`, the Potency entry in test [1] and in test [2] was “inactive” in each case.
On to `CC[C@H]1OC(=O)[C@](C)(F)C(=O)[C@H](C)[C@@H](O[C@@H]2O[C@H](C)C[C@H](N(C)C)[C@H]2O)[C@](C)(OC)C[C@@H](C)C(=O)[C@@H](C)[C@H]2N(CCCCn3cc(-c4cccc(N)c4)nn3)C(=O)O[C@]12C`, for which the Potency result in test [1] and in test [2] was “inactive” in each case.
With `Cc1ccc(OCCn2c(CCNC(=O)/C=C/c3ccccc3Br)nc3ccccc32)cc1`, the Potency result in test [1] and in test [2] was “inactive” throughout.
Consider `C=C[C@H](/C=C\c1ccc(O)cc1)c1ccc(O)cc1`, for which the Potency result in test [1] and in test [2] was “inactive” in each case.
For the molecule `CCCc1ccc(-c2csc(NC(=O)c3ccncc3NS(=O)(=O)c3ccc(C)cc3)n2)cc1`, the Potency entry in test [1] and in test [2] was “inactive” each time.
Regarding `COC(=O)c1ccc(NC(=O)c2cc(-c3ccc(C)c(C)c3)nc3ccccc23)cc1`, the Potency result in test [1] and in test [2] was “inactive” in each case.
Take `O=c1c2ccccc2nc2sc(Nc3cccc4ccccc34)nn12`: the Potency entry in test [1] and in test [2] was “inactive” each time.
Consider `Cc1ccc(OCCn2c(CCNC(=O)c3cccc(C)c3)nc3ccccc32)cc1`, for which the Potency entry in test [1] and in test [2] was “inactive” in each case.
`N#Cc1ccccc1CNc1nc2ncc(Br)cc2[nH]1`: the Potency result in test [1] and in test [2] was “inactive” throughout.
On to `Oc1cc(-c2ccc(N3CCCCC3)nc2)cc2cccnc12`, for which the Potency entry in test [1] and in test [2] was “inactive” throughout.
As for `Oc1ccc(CNCc2ccc3c(c2)OCO3)c2cccnc12`, the Potency result in test [1] and in test [2] was “inactive” throughout.
With `C[C@@H]1CN(S(=O)(=O)c2ccc3c(c2)OCCO3)CCN1S(=O)(=O)c1c(F)cccc1F`, the Potency entry in test [1] and in test [2] was “inactive” each time.
As for `CN(C)c1ccccc1-c1csc(N2CCC(C(N)=O)CC2)n1`, the Potency entry in test [1] and in test [2] was “inactive” each time.
